According to PubChem BioAssay (Tox21):
Inconclusive results are not listed. The source made the active and inactive calls. Unless noted, calls come from the whole dose curve; as a rule, active = well fitted curve in the direction sought with a large enough effect in the repeat runs; inconclusive = weak or mixed curves; inactive = no such curve, though single readings can be large; an effect the other way counts as inactive or inconclusive.

What was measured:
[1] = target: Retinoic acid receptor RXR-alpha (Homo sapiens) (UniProt P19793); assay: qHTS assay to identify small molecule agonists of the RXR signaling pathway (AID 1159527; calls by dose curve; note: nearly all actives have a fitted effect of over 35% in size)
Chain of Retinoic acid receptor RXR-alpha (Homo sapiens) (P19793 whole entry, looked up): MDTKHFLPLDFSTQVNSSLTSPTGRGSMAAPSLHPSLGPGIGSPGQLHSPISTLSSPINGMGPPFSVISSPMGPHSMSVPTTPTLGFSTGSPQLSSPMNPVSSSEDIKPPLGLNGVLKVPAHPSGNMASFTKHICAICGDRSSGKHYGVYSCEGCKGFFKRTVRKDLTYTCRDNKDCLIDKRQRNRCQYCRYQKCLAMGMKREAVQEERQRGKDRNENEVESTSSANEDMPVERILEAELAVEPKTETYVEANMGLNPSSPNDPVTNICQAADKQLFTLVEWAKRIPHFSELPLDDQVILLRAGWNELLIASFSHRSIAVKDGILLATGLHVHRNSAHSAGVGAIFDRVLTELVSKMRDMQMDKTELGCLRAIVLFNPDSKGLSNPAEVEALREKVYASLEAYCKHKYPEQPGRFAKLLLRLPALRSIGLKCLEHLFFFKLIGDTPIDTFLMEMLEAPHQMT
How it was run: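 Agonist-mode beta-lactamase reporter assay: HEK 293T RXR-alpha-UAS-bla cells treated 16 hr at 37 C with compounds, 9-cis retinoic acid as positive control. LiveBLAzer FRET substrate, 405 nm excitation, 460/530 nm emission.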

[2] = qHTS assay to identify small molecule agonists of the RXR signaling pathway - cell viability counter screen (AID 1159529); note: series mostly up to about 77 µM; nearly all actives have a fitted effect of over 50% in size
How it was run: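 CellTiter-Glo luminescence gave viability in the wells also read for beta-lactamase. Cells (RXR-alpha-UAS-bla HEK 293T, 2% charcoal-stripped FBS medium) had 5 hr plating, then 16 hr compound exposure at 37 C; tetraoctyl ammonium bromide served as positive control.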

[3] = qHTS assay to identify small molecule antagonists of the retinoid acid receptor (RAR) signaling pathway - cell viability counter screen (AID 1159551); note: nearly all actives have a fitted effect of over 35% in size
How it was run: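 Seed C3RL4 cells; next day add compound, then retinol to 1 uM final; incubate 6 h at 37 C; add CellTiter-Glo; read luminescence after 30 min at RT.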
% is set by controls: 0 for no effect and ±100 for the full control effect.

O=C(O)Cc1cn(-c2ccccc2)nc1-c1ccc(Cl)cc1
inactive: Potency [1] | outcome [2] | outcome [3]

CC(C)(C)c1nnc(NS(=O)(=O)c2ccc(N)cc2)s1
inactive: Potency [1] | outcome [2] | outcome [3]

C[Si](C)=O
inactive: activation [1] 8.36% [at 6.98 µM] | activity change, negative = cytotoxicity [2] 0.062% [at 6.97 µM] | activity change, negative = cytotoxicity [3] 3.8% [at 8.39 µM]

CN(C)C(=O)CNC(=O)Cc1ccccc1
inactive: Potency [1] | outcome [2] | outcome [3]

C=C(C)C(=O)OCCNC(C)(C)C
inactive: Potency [1] | outcome [2] | outcome [3]

Nc1ccc(S(=O)(=O)Nc2ccc(Cl)nn2)cc1
inactive: Potency [1] | outcome [2] | outcome [3]

CCCCCCCCOS(=O)(=O)O
inactive: Potency [1] | outcome [2] | outcome [3]

c1ccc2nccnc2c1
inactive: Potency [1] | outcome [2] | outcome [3]

C[C@@H](Oc1ccc(CNC(=O)c2cccnc2Oc2ccc3c(c2)OCO3)c(F)c1)C(=O)O
inactive: Potency [1] | outcome [2] | outcome [3]

O=S(=O)(O)CCN1CCN(CCO)CC1
inactive: Potency [1] | outcome [2] | outcome [3]

CCCC(=O)C(C)=O
inactive: Potency [1] | outcome [2] | outcome [3]

CC(=O)N[C@@H](CCC(=O)O)C(=O)O
inactive: Potency [1] | outcome [2] | outcome [3]

CCn1ccc(NS(=O)(=O)c2ccc(N)cc2)nc1=O
inactive: Potency [1] | outcome [2] | outcome [3]

CC(C(=O)O)c1ccc2c(c1)CC(=O)c1ccccc1S2 (configuration not stated)
inactive: Potency [1] | outcome [2] | outcome [3]

O=C(CCN1CCN(CCO)CC1)N1c2ccccc2Sc2ccc(C(F)(F)F)cc21
inactive: Potency [1] | outcome [2] | outcome [3]

CC1=CCC(C(C)C)=CC1
inactive: Potency [1] | outcome [2] | outcome [3]

CC(C)CCCCOC(=O)c1ccccc1C(=O)OCCCCC(C)C
inactive: Potency [1] | outcome [2] | outcome [3]

Cc1ccsc1/C=C/C1=NCCCN1C
inactive: Potency [1] | outcome [2] | outcome [3]

CCOc1cc(NC(C)=O)ccc1C(=O)OC
inactive: Potency [1] | outcome [2] | outcome [3]

CCCCCCCCC(=O)Cl
inactive: Potency [1] | outcome [2] | outcome [3]

CCNC(=O)C1CC(C)CCC1C(C)C (configuration not stated)
inactive: Potency [1] | outcome [2] | outcome [3]

C=C(C)C(=O)OCCN(CC)CC
inactive: Potency [1] | outcome [2] | outcome [3]

O=C(CS(=O)Cc1ccco1)NC/C=C\COc1cc(CN2CCCCC2)ccn1 (configuration not stated)
inactive: Potency [1] | outcome [2] | outcome [3]

C=C(C)C1CCC(C)(O)CC1 (configuration not stated)
inactive: Potency [1] | outcome [2] | outcome [3]

C[Si](C)(C)C
inactive: Potency [1] | outcome [2] | outcome [3]

CC(C)N(c1ccccc1)C(C)C
inactive: Potency [1] | outcome [2] | outcome [3]

O=C1c2ccccc2C(=O)N1CCl
inactive: Potency [1] | outcome [2] | outcome [3]

O=C1O[C@@H]2[C@@H](O)[C@H](O)O[C@@H]2[C@H]1O
inactive: Potency [1] | outcome [2] | outcome [3]

COc1cc(C(=S)N2CCOCC2)cc(OC)c1OC
inactive: Potency [1] | outcome [2] | outcome [3]

C[C@H](CCC(=O)O)[C@H]1CC[C@H]2[C@@H]3C(=O)C[C@@H]4CC(=O)CC[C@]4(C)[C@H]3CC(=O)[C@]12C
inactive: Potency [1] | outcome [2] | outcome [3]

CC/C=C\CC1=C(C)CCC1=O
inactive: Potency [1] | outcome [2] | outcome [3]

CC(=O)Nc1ccc(S(=O)(=O)Cl)cc1
inactive: Potency [1] | outcome [2] | outcome [3]

C=C(C)C(=O)OCc1ccccc1
inactive: Potency [1] | outcome [2] | outcome [3]

COC(=O)c1ccccc1C(=O)c1ccc(OCCN2CCCCC2)cc1
inactive: Potency [1] | outcome [2] | outcome [3]

CN(C)CCOCCO
inactive: Potency [1] | outcome [2] | outcome [3]

COC(=O)CCc1ccc(OCC(O)CNC(C)C)cc1 (configuration not stated)
inactive: Potency [1] | outcome [2] | outcome [3]

Cc1nc2n(c(=O)c1CCN1CCC(c3noc4cc(F)ccc34)CC1)CCC[C@H]2O
inactive: activation [1] 4.51% [at 15.8 µM] | activity change, negative = cytotoxicity [2] -5.89% [at 15.8 µM] | activity change, negative = cytotoxicity [3] 0.276% [at 19 µM]

O=C1CC(c2ccc(Cl)cc2)CC(=O)N1
inactive: Potency [1] | outcome [2] | outcome [3]

CCC(C)NC(N)=O (configuration not stated)
inactive: Potency [1] | outcome [2] | outcome [3]

CCOC(=O)[C@H](CCc1ccccc1)N[C@@H](C)C(=O)N1C(=O)N(C)C[C@H]1C(=O)O
inactive: Potency [1] | outcome [2] | outcome [3]

CCCCCCCCSCC
inactive: Potency [1] | outcome [2] | outcome [3]

CCCCN
inactive: Potency [1] | outcome [2] | outcome [3]

Oc1cn2c(n1)Nc1ccc(Cl)c(Cl)c1C2
inactive: activation [1] 5.44% [at 15.8 µM] | activity change, negative = cytotoxicity [2] -0.221% [at 15.8 µM] | activity change, negative = cytotoxicity [3] 3.75% [at 19 µM]

CC(=O)NCc1c(I)c(NC(C)=O)c(I)c(C(=O)O)c1I
inactive: Potency [1] | outcome [2] | outcome [3]
